Assay results as given in the supplement of paper PMC10849652.
The full data set covers some 8,800 targets. This sample favours those with a hit. About 0.5% of all pairs of compound and target were hits.

These targets were tested with COc1cc2nc(-c3cc(F)ccc3O)nc(N[C@@H]3CNC[C@H]3C(C)(C)O)c2cc1OC (assay: log2 fold change, soluble protein after heating vs DMSO (PISA); higher = thermal stabilisation; K562 lysate, 10 uM; active = over 0.2 and 3.5 SD of the protein, either way, in both replicates (recomputed)).
In short: (§1)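 Thermal stability, expressed as log-two fold change relative to solvent controls, is given from duplicates. Crude K562 extract in PBS pH 7.4 with 1 mM MgCl2, at 1 mg/mL protein, was treated with 10 μM compound for 30 min and heated in aliquots for 3 min across 48°C-58°C. After pooling, adjustment to 0.5% NP-40 at 4°C and centrifugation at 21,000xg for 90 min, supernatant protein was measured by TMTpro 16plex LC-MS/MS with channel sums equalised.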

UniProt P42331, sequence (P42331 whole entry, looked up): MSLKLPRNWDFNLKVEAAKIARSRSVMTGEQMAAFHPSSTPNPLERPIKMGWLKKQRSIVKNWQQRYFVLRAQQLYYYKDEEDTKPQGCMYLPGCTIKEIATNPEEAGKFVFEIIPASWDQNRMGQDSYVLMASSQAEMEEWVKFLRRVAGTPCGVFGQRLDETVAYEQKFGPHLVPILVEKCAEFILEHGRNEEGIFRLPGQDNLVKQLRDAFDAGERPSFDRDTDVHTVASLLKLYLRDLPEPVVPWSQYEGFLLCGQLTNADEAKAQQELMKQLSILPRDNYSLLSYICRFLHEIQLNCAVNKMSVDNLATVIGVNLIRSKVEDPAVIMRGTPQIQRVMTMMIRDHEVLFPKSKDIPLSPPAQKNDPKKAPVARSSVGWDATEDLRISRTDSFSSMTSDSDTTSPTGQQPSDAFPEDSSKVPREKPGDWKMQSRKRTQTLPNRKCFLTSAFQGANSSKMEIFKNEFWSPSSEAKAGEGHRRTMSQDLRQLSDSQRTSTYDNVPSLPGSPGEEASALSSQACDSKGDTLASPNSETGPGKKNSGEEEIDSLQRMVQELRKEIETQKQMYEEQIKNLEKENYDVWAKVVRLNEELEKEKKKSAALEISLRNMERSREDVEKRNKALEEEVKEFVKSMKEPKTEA
UniProt P17707, sequence (P17707 whole entry, looked up): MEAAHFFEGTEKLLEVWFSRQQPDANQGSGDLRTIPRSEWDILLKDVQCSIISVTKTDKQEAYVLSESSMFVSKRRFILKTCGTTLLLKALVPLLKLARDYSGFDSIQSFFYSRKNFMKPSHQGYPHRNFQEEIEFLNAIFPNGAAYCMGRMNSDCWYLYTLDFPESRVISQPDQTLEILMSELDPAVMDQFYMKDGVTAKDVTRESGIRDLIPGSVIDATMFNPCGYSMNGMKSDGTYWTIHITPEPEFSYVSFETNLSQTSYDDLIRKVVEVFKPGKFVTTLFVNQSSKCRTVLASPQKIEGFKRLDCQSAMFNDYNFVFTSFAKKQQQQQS
UniProt P35573, sequence (P35573 whole entry, looked up): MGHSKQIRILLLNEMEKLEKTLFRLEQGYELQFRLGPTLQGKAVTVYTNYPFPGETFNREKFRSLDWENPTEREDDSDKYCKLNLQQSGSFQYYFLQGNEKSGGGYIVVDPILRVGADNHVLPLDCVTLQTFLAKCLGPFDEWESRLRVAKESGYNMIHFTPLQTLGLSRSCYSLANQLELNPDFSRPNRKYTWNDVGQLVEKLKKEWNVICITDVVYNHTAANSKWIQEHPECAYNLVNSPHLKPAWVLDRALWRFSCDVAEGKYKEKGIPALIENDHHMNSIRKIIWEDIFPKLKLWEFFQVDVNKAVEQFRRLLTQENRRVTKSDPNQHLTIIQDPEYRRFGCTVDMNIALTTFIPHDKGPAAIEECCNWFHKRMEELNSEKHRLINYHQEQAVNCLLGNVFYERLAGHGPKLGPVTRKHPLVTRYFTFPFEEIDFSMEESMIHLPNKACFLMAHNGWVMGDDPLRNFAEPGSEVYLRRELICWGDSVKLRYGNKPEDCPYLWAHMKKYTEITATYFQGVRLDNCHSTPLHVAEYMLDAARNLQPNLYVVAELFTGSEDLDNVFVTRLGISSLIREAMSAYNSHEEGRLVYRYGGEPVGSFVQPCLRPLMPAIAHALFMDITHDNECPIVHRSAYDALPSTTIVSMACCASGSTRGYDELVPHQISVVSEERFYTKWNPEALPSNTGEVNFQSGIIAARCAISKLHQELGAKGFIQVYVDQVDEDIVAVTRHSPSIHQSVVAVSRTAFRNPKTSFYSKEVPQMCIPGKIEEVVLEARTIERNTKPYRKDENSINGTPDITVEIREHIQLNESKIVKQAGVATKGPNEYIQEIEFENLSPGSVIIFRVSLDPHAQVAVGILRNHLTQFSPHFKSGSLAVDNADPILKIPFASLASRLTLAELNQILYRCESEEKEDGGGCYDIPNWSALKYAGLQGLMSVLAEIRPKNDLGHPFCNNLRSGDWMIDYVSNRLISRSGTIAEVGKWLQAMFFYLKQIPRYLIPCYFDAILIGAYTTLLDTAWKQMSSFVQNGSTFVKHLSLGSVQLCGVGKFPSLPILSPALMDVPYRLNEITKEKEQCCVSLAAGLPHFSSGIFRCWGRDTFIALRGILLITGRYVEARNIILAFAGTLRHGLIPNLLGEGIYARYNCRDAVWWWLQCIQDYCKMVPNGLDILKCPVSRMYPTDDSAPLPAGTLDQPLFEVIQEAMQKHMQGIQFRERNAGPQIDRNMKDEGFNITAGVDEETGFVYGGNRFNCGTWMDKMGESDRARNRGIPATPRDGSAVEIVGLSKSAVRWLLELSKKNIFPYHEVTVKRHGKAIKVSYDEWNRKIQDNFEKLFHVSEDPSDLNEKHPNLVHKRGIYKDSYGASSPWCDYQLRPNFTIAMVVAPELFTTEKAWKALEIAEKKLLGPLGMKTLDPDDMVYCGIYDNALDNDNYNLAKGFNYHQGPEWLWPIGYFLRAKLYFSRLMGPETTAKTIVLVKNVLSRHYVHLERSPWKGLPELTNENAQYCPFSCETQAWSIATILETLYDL
UniProt P40616, sequence (P40616 whole entry, looked up): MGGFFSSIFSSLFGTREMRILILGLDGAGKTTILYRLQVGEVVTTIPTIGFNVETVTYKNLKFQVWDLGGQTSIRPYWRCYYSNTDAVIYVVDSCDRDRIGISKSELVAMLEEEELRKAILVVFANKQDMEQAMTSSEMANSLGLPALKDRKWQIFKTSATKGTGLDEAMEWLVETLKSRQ
UniProt Q9UG63, sequence (Q9UG63 whole entry, looked up): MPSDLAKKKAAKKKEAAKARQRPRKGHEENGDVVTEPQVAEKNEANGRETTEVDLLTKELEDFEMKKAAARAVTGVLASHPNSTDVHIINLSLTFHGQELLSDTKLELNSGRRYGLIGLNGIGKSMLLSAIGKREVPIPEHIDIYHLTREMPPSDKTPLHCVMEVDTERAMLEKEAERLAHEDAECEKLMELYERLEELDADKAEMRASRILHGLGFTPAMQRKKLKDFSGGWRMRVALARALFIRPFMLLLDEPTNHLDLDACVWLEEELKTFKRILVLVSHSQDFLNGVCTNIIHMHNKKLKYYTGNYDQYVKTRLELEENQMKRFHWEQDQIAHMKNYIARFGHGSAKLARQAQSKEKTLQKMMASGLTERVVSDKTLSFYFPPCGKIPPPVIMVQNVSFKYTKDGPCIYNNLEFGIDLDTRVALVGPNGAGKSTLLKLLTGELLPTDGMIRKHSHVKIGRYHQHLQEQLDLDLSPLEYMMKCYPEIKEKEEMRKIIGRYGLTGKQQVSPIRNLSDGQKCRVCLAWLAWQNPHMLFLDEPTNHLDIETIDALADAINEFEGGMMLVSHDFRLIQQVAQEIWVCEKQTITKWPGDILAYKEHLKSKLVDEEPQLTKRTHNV
UniProt Q9UPW5, sequence (Q9UPW5 whole entry, looked up): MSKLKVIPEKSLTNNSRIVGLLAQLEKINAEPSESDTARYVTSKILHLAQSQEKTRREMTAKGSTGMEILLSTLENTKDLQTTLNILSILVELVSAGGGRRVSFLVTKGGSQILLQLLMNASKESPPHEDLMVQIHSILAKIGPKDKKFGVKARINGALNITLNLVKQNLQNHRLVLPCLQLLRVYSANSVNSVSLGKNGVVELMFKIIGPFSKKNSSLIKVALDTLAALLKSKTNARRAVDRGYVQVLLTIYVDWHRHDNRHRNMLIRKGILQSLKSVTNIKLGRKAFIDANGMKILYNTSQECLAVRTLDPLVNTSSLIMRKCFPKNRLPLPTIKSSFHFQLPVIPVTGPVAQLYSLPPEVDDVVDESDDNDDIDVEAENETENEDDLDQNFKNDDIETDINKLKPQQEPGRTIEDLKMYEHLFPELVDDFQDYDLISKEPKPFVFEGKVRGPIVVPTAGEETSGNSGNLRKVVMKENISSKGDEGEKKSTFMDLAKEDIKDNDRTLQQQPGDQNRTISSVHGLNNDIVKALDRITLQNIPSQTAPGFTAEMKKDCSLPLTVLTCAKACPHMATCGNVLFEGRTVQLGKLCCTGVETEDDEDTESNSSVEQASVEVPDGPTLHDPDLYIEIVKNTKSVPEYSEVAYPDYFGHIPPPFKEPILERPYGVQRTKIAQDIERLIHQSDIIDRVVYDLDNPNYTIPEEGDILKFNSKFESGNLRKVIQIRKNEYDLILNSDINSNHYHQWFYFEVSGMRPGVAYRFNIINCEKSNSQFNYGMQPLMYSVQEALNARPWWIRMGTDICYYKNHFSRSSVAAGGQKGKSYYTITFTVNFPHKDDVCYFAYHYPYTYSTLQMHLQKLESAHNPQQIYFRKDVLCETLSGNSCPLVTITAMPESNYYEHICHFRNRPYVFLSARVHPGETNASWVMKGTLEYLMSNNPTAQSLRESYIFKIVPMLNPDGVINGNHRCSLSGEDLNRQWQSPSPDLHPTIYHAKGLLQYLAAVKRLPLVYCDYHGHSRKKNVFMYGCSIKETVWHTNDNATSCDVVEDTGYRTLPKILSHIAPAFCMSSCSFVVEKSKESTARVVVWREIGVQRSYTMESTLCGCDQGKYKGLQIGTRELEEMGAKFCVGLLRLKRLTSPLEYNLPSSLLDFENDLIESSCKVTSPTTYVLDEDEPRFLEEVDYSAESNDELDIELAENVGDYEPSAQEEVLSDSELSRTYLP
UniProt P51649, sequence (P51649 whole entry, looked up): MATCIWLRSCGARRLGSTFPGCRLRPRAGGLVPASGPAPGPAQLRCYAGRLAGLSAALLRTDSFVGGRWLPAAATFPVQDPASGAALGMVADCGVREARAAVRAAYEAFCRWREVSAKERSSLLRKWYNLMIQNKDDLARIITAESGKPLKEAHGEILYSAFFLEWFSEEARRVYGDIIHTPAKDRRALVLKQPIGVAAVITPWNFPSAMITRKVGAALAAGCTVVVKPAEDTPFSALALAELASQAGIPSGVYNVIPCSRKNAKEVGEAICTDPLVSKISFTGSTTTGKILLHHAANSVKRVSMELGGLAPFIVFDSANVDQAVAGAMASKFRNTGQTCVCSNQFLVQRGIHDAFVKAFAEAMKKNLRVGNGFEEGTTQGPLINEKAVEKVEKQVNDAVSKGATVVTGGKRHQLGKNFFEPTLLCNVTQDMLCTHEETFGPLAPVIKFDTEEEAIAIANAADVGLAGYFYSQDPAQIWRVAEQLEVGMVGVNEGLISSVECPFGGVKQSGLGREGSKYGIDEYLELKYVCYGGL

log2 fold change, inactive:
APAF1 (UniProt O14727) 0.061, ASCC2 (UniProt Q9H1I8) 0.016, AP1G2 (UniProt O75843) 0.056, ANLN (UniProt Q9NQW6) 0.004, ABCD3 (UniProt P28288) -0.013, ACLY (UniProt P53396) 0.003, AKT2 (UniProt P31751) -0.005, AIMP2 (UniProt Q13155) -0.028, ACIN1 isoform 5 (UniProt Q9UKV3) -0.003, ANP32E (UniProt Q9BTT0) 0.007, ACADS (UniProt P16219) -0.037, ANXA2 isoform 2 (UniProt P07355) 0.003, AMDHD2 isoform 3 (UniProt Q9Y303) -0.013, ACSL4 (UniProt O60488) 0.019, AKR1C3 (UniProt P42330) 0.028, ANP32A (UniProt P39687) -0.014, AFF4 (UniProt Q9UHB7) 0.015, ARL1 (UniProt P40616) 0.053, ARHGAP25 isoform 4 (UniProt P42331) -0.004, AK4 (UniProt P27144) -0.034, AIFM2 (UniProt Q9BRQ8) -0.034, AK1 (UniProt P00568) 0.013, ABI1 isoform 9 (UniProt Q8IZP0) 0.018, APOB (UniProt P04114) 0.023, AKR1B1 (UniProt P15121) -0.008, AGTPBP1 (UniProt Q9UPW5) -0.039, ABCF2 isoform 2 (UniProt Q9UG63) 0.025, ARFGAP1 (UniProt Q8N6T3) 0.097, AMD1 (UniProt P17707) 0.261, AGPAT1 (UniProt Q99943) -0.232, ASB6 (UniProt Q9NWX5) 0.073, AGL (UniProt P35573) -0.012, ALDH5A1 isoform 2 (UniProt P51649) 0.006, AKR1C2 (UniProt P52895) 0.004, ALG8 (UniProt Q9BVK2) -0.019, ARMC6 (UniProt Q6NXE6) -0.014

What follows are targets tested with COc1cc2ncnc(Nc3ccc(F)c(Cl)c3)c2cc1OCCCN1CCOCC1 [gefitinib] in the same assay as above.
In short: as §1

log2 fold change, inactive:
APAF1 (UniProt O14727) 0.017, ASCC2 (UniProt Q9H1I8) -0.057, AP1G2 (UniProt O75843) 0.03, ANLN (UniProt Q9NQW6) 0.03, ABCD3 (UniProt P28288) 0.145, ACLY (UniProt P53396) 0.004, AKT2 (UniProt P31751) -0.013, AIMP2 (UniProt Q13155) -0.088, ACIN1 isoform 5 (UniProt Q9UKV3) 0.001, ANP32E (UniProt Q9BTT0) -0.061, ACADS (UniProt P16219) -0.023, ANXA2 isoform 2 (UniProt P07355) -0.009, AMDHD2 isoform 3 (UniProt Q9Y303) 0.034, ACSL4 (UniProt O60488) 0.014, AKR1C3 (UniProt P42330) -0.003, ANP32A (UniProt P39687) -0.007, AFF4 (UniProt Q9UHB7) 0.013, ARL1 (UniProt P40616) 0.057, ARHGAP25 isoform 4 (UniProt P42331) -0.009, AK4 (UniProt P27144) -0.043, AIFM2 (UniProt Q9BRQ8) 0.038, AK1 (UniProt P00568) -0.019, ABI1 isoform 9 (UniProt Q8IZP0) -0.015, APOB (UniProt P04114) 0.014, AKR1B1 (UniProt P15121) -0.016, AGTPBP1 (UniProt Q9UPW5) -0.004, ABCF2 isoform 2 (UniProt Q9UG63) -0.02, ARFGAP1 (UniProt Q8N6T3) 0.209, AMD1 (UniProt P17707) 0.041, AGPAT1 (UniProt Q99943) 0.028, ASB6 (UniProt Q9NWX5) -0.046, AGL (UniProt P35573) -0.007, ALDH5A1 isoform 2 (UniProt P51649) -0.042, AKR1C2 (UniProt P52895) -0.082, ALG8 (UniProt Q9BVK2) 0.103, ARMC6 (UniProt Q6NXE6) 0.041
